Assay results reported in PubChem BioAssay AID1159580 (chemical genetic matrix, 2015).
The campaign covered roughly 5,500 compounds. About 2,000 (36%) were called active. Inconclusive results (about 18%) are left out. Cut-off read from the data, not from the text of the source: active = normalized growth mostly below about 0.91 (no sharp cut-off); inconclusive = no clear call, values can overlap the other calls; inactive = mostly above about 0.92. Some of the results follow.

Experiment: chemical genetic growth profiling, strain panel (AID 1159580);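 note: tested at 20 µM; growth read once vehicle control cultures reached saturation at 30 °C; 1 = growth at the plate median or of vehicle wells; lower values mean less growth of the strain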
Details: growth OD

Measured: normalized growth

COc1ccc2c3c([nH]c2c1)C(C)=NCC3
inactive: S. cerevisiae deletion strains, locus YKL009W, strain mrt4, active compounds read low 1.02 | S. cerevisiae deletion strains, locus YKL068W, active compounds read low 0.999 | S. cerevisiae deletion strains, locus YKL085W, strain MDH1 (second series), active compounds read low 0.996 | S. cerevisiae deletion strains, locus YKL085W, strain MDH1, active compounds read low 0.996 | S. cerevisiae deletion strains, locus YKL160W, strain elf1, active compounds read low 1.01 | S. cerevisiae deletion strains, locus YKL190W, strain CNB1, active compounds read low 1.01 | S. cerevisiae deletion strains, locus YKR001C, strain vps1, active compounds read low 0.975 | S. cerevisiae deletion strains, locus YKR026C, strain gcn3, active compounds read low 1.01 | S. cerevisiae deletion strains, locus YKR091W, strain srl3, active compounds read low 0.999 | S. cerevisiae deletion strains, locus YLL001W, strain dnm1, active compounds read low 1.01 | S. cerevisiae deletion strains, locus YLL026W, active compounds read low 0.987 | S. cerevisiae deletion strains, locus YLL041C, strain sdh2, active compounds read low 1.01 | S. cerevisiae deletion strains, locus YLR027C, strain aat2, active compounds read low 1 | S. cerevisiae deletion strains, locus YLR039C, strain RIC1, active compounds read low 1.02 | S. cerevisiae deletion strains, locus YLR058C, strain SHM2, active compounds read low 1.01 | S. cerevisiae deletion strains, locus YLR102C, strain apc9, active compounds read low 0.987 | S. cerevisiae deletion strains, locus YLR113W, strain HOG1, active compounds read low 0.993 | S. cerevisiae deletion strains, locus YLR221C, strain rsa3, active compounds read low 1 | S. cerevisiae deletion strains, locus YLR258W, strain gsy2, active compounds read low 0.999 | S. cerevisiae deletion strains, locus YLR262C, strain YPT6 (second series), active compounds read low 0.983 | S. cerevisiae deletion strains, locus YLR262C, strain YPT6, active compounds read low 1.03 | S. cerevisiae deletion strains, locus YLR268W, strain sec22, active compounds read low 0.979 | S. cerevisiae deletion strains, locus YLR320W, strain mms22, active compounds read low 0.988 | S. cerevisiae deletion strains, locus YLR330W, strain CHS5, active compounds read low 1 | S. cerevisiae deletion strains, locus YLR342W, strain FKS1 (second series), active compounds read low 1.01 | S. cerevisiae deletion strains, locus YLR342W, strain FKS1, active compounds read low 0.972 | S. cerevisiae deletion strains, locus YLR357W, strain rsc2, active compounds read low 0.991 | S. cerevisiae deletion strains, locus YLR370C, strain arc18, active compounds read low 1 | S. cerevisiae deletion strains, locus YLR371W, strain rom2, active compounds read low 0.976 | S. cerevisiae deletion strains, locus YLR384C, strain iki3, active compounds read low 1 | S. cerevisiae deletion strains, locus YLR418C, strain cdc73, active compounds read low 0.98 | S. cerevisiae deletion strains, locus YML016C, strain PPZ1, active compounds read low 1 | S. cerevisiae deletion strains, locus YML032C, strain rad52, active compounds read low 0.993 | S. cerevisiae deletion strains, locus YML120C, strain ndi1, active compounds read low 0.986 | S. cerevisiae deletion strains, locus YML124C, strain tub3, active compounds read low 0.987 | S. cerevisiae deletion strains, locus YMR058W, strain fet3, active compounds read low 1.02 | S. cerevisiae deletion strains, locus YMR078C, strain ctf18, active compounds read low 0.996 | S. cerevisiae deletion strains, locus YMR125W, strain sto1, active compounds read low 1 | S. cerevisiae deletion strains, locus YMR129W, active compounds read low 0.981 | S. cerevisiae deletion strains, locus YMR205C, strain PFK2, active compounds read low 1.01 | S. cerevisiae deletion strains, locus YMR223W, strain ubp8, active compounds read low 0.99 | S. cerevisiae deletion strains, locus YMR231W, strain pep5, active compounds read low 0.999 | S. cerevisiae deletion strains, locus YMR263W, strain SAP30, active compounds read low 1.01 | S. cerevisiae deletion strains, locus YMR307W, strain GAS1, active compounds read low 1.04 | S. cerevisiae deletion strains, locus YNL067W, strain RPL9B, active compounds read low 0.999 | S. cerevisiae deletion strains, locus YNL071W, strain lat1, active compounds read low 1 | S. cerevisiae deletion strains, locus YNL128W, strain TEP1, active compounds read low 1.01 | S. cerevisiae deletion strains, locus YNL153C, strain GIM3, active compounds read low 0.997 | S. cerevisiae deletion strains, locus YNL183C, strain NPR1, active compounds read low 0.934 | S. cerevisiae deletion strains, locus YNL209W, strain ssb2, active compounds read low 1 | S. cerevisiae deletion strains, locus YNL233W, strain BNI4, active compounds read low 0.999 | S. cerevisiae deletion strains, locus YNL248C, strain rpa49, active compounds read low 1 | S. cerevisiae deletion strains, locus YNL250W, strain rad50, active compounds read low 0.983 | S. cerevisiae deletion strains, locus YNL271C, strain bni1, active compounds read low 0.984 | S. cerevisiae deletion strains, locus YNL298W, strain CLA4, active compounds read low 0.971 | S. cerevisiae deletion strains, locus YNL307C, strain MCK1, active compounds read low 0.987 | S. cerevisiae deletion strains, locus YNL322C, strain KRE1 (second series), active compounds read low 1 | S. cerevisiae deletion strains, locus YNL322C, strain KRE1, active compounds read low 1.01 | S. cerevisiae deletion strains, locus YNR049C, strain mso1, active compounds read low 0.999 | S. cerevisiae deletion strains, locus YNR052C, strain pop2, active compounds read low 0.989 | S. cerevisiae deletion strains, locus YOL006C, strain TOP1, active compounds read low 1.02 | S. cerevisiae deletion strains, locus YOL012C, strain htz1 0.706 | S. cerevisiae deletion strains, locus YOL147C, strain pex11, active compounds read low 0.99 | S. cerevisiae deletion strains, locus YOR001W, strain rrp6, active compounds read low 1.01 | S. cerevisiae deletion strains, locus YOR061W, strain CKA2, active compounds read low 1 | S. cerevisiae deletion strains, locus YOR069W, strain VPS5, active compounds read low 1.01 | S. cerevisiae deletion strains, locus YOR070C, strain gyp1, active compounds read low 0.991 | S. cerevisiae deletion strains, locus YOR080W, strain dia2, active compounds read low 0.997 | S. cerevisiae deletion strains, locus YOR083W, strain WHI5, active compounds read low 0.991 | S. cerevisiae deletion strains, locus YOR106W, strain vam3, active compounds read low 1.01 | S. cerevisiae deletion strains, locus YOR136W, strain idh2, active compounds read low 0.983 | S. cerevisiae deletion strains, locus YOR144C, strain elg1, active compounds read low 0.983 | S. cerevisiae deletion strains, locus YOR184W, strain ser1, active compounds read low 0.994 | S. cerevisiae deletion strains, locus YOR231W, strain MKK1, active compounds read low 0.987 | S. cerevisiae deletion strains, locus YOR265W, strain rbl2, active compounds read low 1 | S. cerevisiae deletion strains, locus YOR270C, strain vph1, active compounds read low 0.997 | S. cerevisiae deletion strains, locus YOR290C, strain snf2, active compounds read low 1.01 | S. cerevisiae deletion strains, locus YOR316C, strain cot1, active compounds read low 0.987 | S. cerevisiae deletion strains, locus YPL051W, strain arl3, active compounds read low 0.999 | S. cerevisiae deletion strains, locus YPL055C, strain LGE1, active compounds read low 1.03 | S. cerevisiae deletion strains, locus YPL078C, strain atp4, active compounds read low 1 | S. cerevisiae deletion strains, locus YPL106C, strain sse1, active compounds read low 0.991 | S. cerevisiae deletion strains, locus YPL240C, strain hsp82, active compounds read low 0.996 | S. cerevisiae deletion strains, locus YPL241C, strain CIN2, active compounds read low 1 | S. cerevisiae deletion strains, locus YPL256C, strain CLN2, active compounds read low 0.976 | S. cerevisiae deletion strains, locus YPR119W, strain clb2, active compounds read low 0.995 | S. cerevisiae deletion strains, locus YPR141C, strain kar3, active compounds read low 0.984 | S. cerevisiae deletion strains, locus YPR163C, strain tif3, active compounds read low 0.99 | S. cerevisiae deletion strains, locus YPR167C, strain met16, active compounds read low 0.991 | S. cerevisiae deletion strains, strain wtn01, active compounds read low 0.977 | S. cerevisiae strains, strain wild type, active compounds read low 1.01
